The whole screen tested about 53,000 sequences, of which about 3,700 (7%) were called active.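 Rule for the calls: active = gene knockdowns whose robust z-score for IL-1 alpha signal is at least 2 or at most -2, so actives lie on both sides; inactive = the rest.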 The entries come from a sample that favours actives as a whole.

The experiment is described as follows: Components of the Cytosolic LPS Sensing Pathway: Gene Identification via Genome-wide siRNA Screen.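 Note: robust z of the log signal after scaling to non-targeting control siRNA wells of the plate.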 The settings on record: RAW264.7 macrophages, IL-1a HTRF, actives lie on both sides, screened at 100 nM (by protocol), cells primed 5 h with Pam3CSK4 first. The method in brief:
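Supernatant IL-1a by HTRF from RAW264.7 cells primed with Pam3CSK4 (5 hours) and transfected with LipidA (24 hour) after 48h siRNA knockdown at 100 nM; cell viability checked with CellTiter-Glo.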
In the case of “GGAACUGACUCUUGAAAAUTT against Cd14”, the z-score is 0.367 (inactive). Take GGUGAUGAAAAGAAUUGCATT against Pitrm1: the z-score was 0.417 (inactive).

Turning to CCAAGUCGGACUUACGGUUTT against Cnpy3, the z-score was -1.65 (inactive). As for GCUGUCUGAUUCUGAGGUGTT against Slc6a1, the z-score is 2 (active). GGCACAACUGAUUUUGAAATT against Ifngr2: the z-score is -0.362 (inactive).

As for GGCAGUGUACAUCUGGAUATT against Olfr611, the z-score was 1.85 (inactive).

As for GGCAACAUUGAACAUGCCUTT against Stambp, the z-score was -1.76 (inactive).

As to GUCCCAGUACUUCUUGUUUTT against Vmn1r27, the z-score was 0.675 (inactive). CCCUCUUUAUCGUCUGUGATT against Gpha2: the z-score was -2.89 (active). Regarding GCUCCUCACUUAUUGCCCATT against Zfp354b, the z-score was -0.0805 (inactive). Consider GGCCUCAGUUGGACUUGAATT against Scn10a, for which the z-score is -0.352 (inactive). Take GCUAAGGACACAAAAUCCATT against Slc38a10: the z-score was 0.129 (inactive). For the sequence GGCAUGAGGGCAAAUGAAATT against 4933434M16Rik, the z-score is -0.707 (inactive).

GGAUCCUAAUGAGGACAUUTT against Jchain: the z-score is 2.75 (active). Turning to CCAAGAUUCAUAAGAAGGCTT against Tas2r131, the z-score is 0.646 (inactive).

Take GGGAGAUAUGCAAUGAAUATT against Creb5: the z-score is -1.34 (inactive). GGAAUAGGACCUAUGUCUGTT against Nr2e1: the z-score is -0.455 (inactive). With GCUGUUUUGGUAGAUUUUGTT against Map3k8 the figure was 0.0466 (inactive); with GGGUCCUAAAAAUUCAAUUTT against Decr2, -0.106 (inactive); with CGCAGACAACAAAGUAGAATT against Sars, 0.738 (inactive).

Consider GGCUAUCACCUCCAACACCTT against Fkbp8, for which the z-score is -1.04 (inactive).

In the case of GGAAGUGACCUGUCUGAAGTT against Gramd1a, the z-score was 0.641 (inactive). GUUUUUCUGGGCAAUUUUATT against Olfr739: the z-score was 2.11 (active). Consider GGUUGAGUUUCAGUGCAUCTT against Klhl28, for which the z-score was -0.632 (inactive). GGACUCUUUUUGUUCUUUGTT against Vgll2: the z-score is -1.22 (inactive). For GCACACCAGAUCUACUUCUTT against Cyp2b9, the z-score was 0.3 (inactive).

Regarding GGUUUGUCAAUGAUACUAATT against Adam17, the z-score was 2.49 (active). For the sequence GGCAAUGCUGUCCUACUAUTT against Map2k5, the z-score was -1.19 (inactive). In the case of GGAUCCUGCAUAUCUCAAATT against Mrps18c, the z-score is 0.186 (inactive).

For CCUGUGAAAUACCAGCGUGTT against Rsl24d1, the z-score was 2.05 (active).

Take GGCGUAACCUAACAUGGGATT against Clec1b: the z-score is -1.35 (inactive). On to GCUUUGGAUAGUAGACAGCTT against BC055324, for which the z-score was 0.199 (inactive).

As to GGGUCUGAUCACUUAUAUUTT against Lysmd3, the z-score is 2.02 (active). For GGCUAUCUGCUUAUGCUGGTT against Ptch2 the value was -0.314 (inactive).

As for GCCAACUCGAACAUUUUGATT against Zfp280b, the z-score is 0.567 (inactive). For GGAGAAGAUGUCAUCCAGATT against Zfp467, the z-score was -0.37 (inactive). For GGUGAUCUAGAAACAACCCTT against Tmco5 the value was 0.243 (inactive); for GGAGUUGUGGAAUUCUCUATT against Extl2, -1.3 (inactive); for GCCCAAUAAAAUUGAAGGGTT against Pmis2, -0.163 (inactive). As to GGAGCAACAGAGAUUUCUUTT against Sergef, the z-score was 2.07 (active). With CCUGGGAGCCUAUUAUUCUTT against Ndufb10 the figure was -0.032 (inactive); with GGUGUCUCUGAAUGAUGGCTT against 1810009J06Rik, 0.499 (inactive); with GGAGAUAAAUGUGUAGACCTT against Matn3, 0.915 (inactive). Take GGUUAGCCUACUCUCUAAUTT against Tomm22: the z-score was 0.501 (inactive). Take GGACGAAUUUCUUACAGUATT against Mterf4: the z-score was 2.2 (active).

With “GCUACGUUUACUGACCACATT against Bcat1”, the z-score was 1.55 (inactive). Turning to GGCUAUGGAAAAAGAUAUGTT against Il21r, the z-score was -1.02 (inactive). Consider GCUGUUACCCUUAUGCAGCTT against Supt7l, for which the z-score is 0.486 (inactive).

With GGGAUUAUACUAAUCCAACTT against Wdr45, the z-score was 1.24 (inactive). GGUUAGAAAACAAUAUCAGTT against 9530053A07Rik: the z-score is 0.88 (inactive). GGCAAUUCACUGUGAGUAATT against Mettl21a: the z-score was -2.18 (active). As to GGACCAAGAGGACAUUACCTT against Tbl3, the z-score was -0.971 (inactive).

For GGCAAAUUUUUGGAGAUGUTT against Hspa4, the z-score is 0.931 (inactive). For GGGACAACGCACUCCAACATT against 1810024B03Rik the value was 0.904 (inactive). As to GGAUACUGCCAUUCAUAGGTT against Cstdc2, the z-score is -0.182 (inactive). As to CCUUAGGAUUUGAACGCGUTT against Cutc, the z-score is -0.554 (inactive). For the sequence GCAAUUUGAGCAGUAUGUATT against Cpsf7, the z-score is -2.85 (active).

As to GCUGAAGGCGACAAUGGAUTT against Ak2, the z-score was -0.0901 (inactive). Regarding GGACGCGGGAAAAAUGUUCTT against Hnrnpab, the z-score was 1.37 (inactive). Take GCCCAGCAUGGAUAGAUUATT against Mis18bp1: the z-score was 0.466 (inactive). With GCUAUGUCAUGGUUGGAACTT against Bag6, the z-score is 0.597 (inactive). GGCAAUCCAGGCAAUAUCATT against C1qa: the z-score was -0.808 (inactive). Regarding GCAUACAAGACCGUGAUCATT against Psmc4, the z-score is -2.03 (active). Turning to GCCGAGUUUACUUGUUUGATT against Exd1, the z-score was 0.554 (inactive). With GGCAGUUCUCCAGUGCUUUTT against Mtss1, the z-score was -1.32 (inactive). For GGAUGAAAAGAUUGAACUCTT against Gart, the z-score is 3.22 (active). Consider GGUAACUUCAUGUGCAGCATT against Ldlrad3, for which the z-score is -1.71 (inactive). Take CGAGUGUUGAAUAUUGUGATT against Gpr65: the z-score was 0.158 (inactive). As to GGACCACCGUGAUCAACAUTT against Ifitm2, the z-score was 0.215 (inactive). Turning to GGACAAAAUCACCUCACUUTT against Olfr1135, the z-score is -3.29 (active).

As to GCUUUGAUGGAUUCUAAUCTT against Htt, the z-score is 1.09 (inactive). For GCUUGGUGGGUUUGUUGAUTT against Slc28a1 the value was -0.113 (inactive); for GGAGAAAGAGAAAAUCGCUTT against Csnk1g2, -0.736 (inactive); for CCUAAAGUCUCUGAAUCAGTT against Fyb, 0.45 (inactive). With GCUGCUCAGUUUCUUCCAATT against H4c9 the figure was 2.08 (active); with GGGCUAAGGACAGAAUUACTT against Tusc2, -0.0196 (inactive); with CGCCGCAGUAUUAAUGGCUTT against Nxph4, 0.225 (inactive).

As for GGGAACUCAAAGAAGAGAGTT against Lysmd2, the z-score is 0.515 (inactive). Regarding GGAUAAGAGGGUGAAGUCATT against Cdyl2, the z-score was -1.06 (inactive).

On to GGACAUGAGGACUGUAUCATT against Clec4g, for which the z-score is -3.2 (active). Turning to CCCGACUGAAUGCUCGGAUTT against Rnf220, the z-score was 0.386 (inactive). Take “GGAUUAGGAUCAGCAGGAUTT against Accs”: the z-score was 1.01 (inactive). For GCUAUGCAGAGGAGUAUGCTT against Duoxa1 the value was 3.03 (active); for CGAGAAUAUUCGCCCAACCTT against Erbb3, 0.682 (inactive). Turning to GGAAGAACUCAAGAGGGAATT against Plpp2, the z-score was -0.775 (inactive). For GGAAAUUUGCCGGCCAAAUTT against Fam83a the value was 0.557 (inactive). Take CCUGAAAGAAAAGAAGGACTT against Ptms: the z-score is 0.107 (inactive). For the sequence GGAAGAAUCCUCCAUGGAGTT against Mrpl24, the z-score was 1.35 (inactive). On to GCUGAUAAGGAGGUACCAUTT against Igf2r, for which the z-score is 0.916 (inactive). In the case of GGUUGUUUUGGAAUUGAUATT against Smu1, the z-score was -2.82 (active). GCUGAUGGAGAGUUAUUUGTT against Rcbtb1: the z-score was 0.675 (inactive). For GGGUGAAUUCUGUCUAUGUTT against Far1, the z-score was 0.0586 (inactive). For the sequence GGAAAUCCUUGACUACAUUTT against Cyp2b19, the z-score was 0.31 (inactive). On to GGGAAUUUGGGCAUGAUCATT against Olfr44, for which the z-score is -2.02 (active). Take GGAGACAGAAAGAGAAAAGTT against Pou3f2: the z-score is -0.578 (inactive). With GGAGAACUGUAAAUAAACUTT against Duoxa2, the z-score is -2.1 (active).

As to GGACCCUUUCUUUGAUAUGTT against Rpe, the z-score is 1.01 (inactive).

For GGAUAAUGAUGUGAAAGGCTT against Mrps30, the z-score is 0.984 (inactive).

Regarding “GGGACCGUGAAGAAAAUUUTT against Tmed11”, the z-score is -0.926 (inactive). With GGUCCAAAAGUUGUUUCAATT against Oga, the z-score was 3.12 (active). With GGAAGAGGACACAUUAGGCTT against Gtsf1l, the z-score was 0.11 (inactive).

In the case of GGAACAAUUUGAUCCAGCATT against Mbnl2, the z-score was -1.67 (inactive). In the case of GGUGAUCCUAAGAAAGUCCTT against Ireb2, the z-score is 1.07 (inactive).

With CGCAGAGAGUAGAAAAUUGTT against Pdia5, the z-score is -0.428 (inactive).

Turning to GCAUUACUAAUCAAAGUGGTT against Abcb1b, the z-score was -0.78 (inactive). For GGAGACAGAAUCAUAGUUATT against Sh3yl1, the z-score is 0.0505 (inactive).

For the sequence GGUAUCUGUGCAAGGGCAATT against Defb5, the z-score was 2.07 (active). In the case of CCAAUUGGAAGAAUCCAGGTT against Gsdmc3, the z-score was -0.542 (inactive).
